Source: PubChem
Only some compounds are listed: those with a hit (about 4.1% of all), similar ones and a draw of the others.
TWEAK-Fn14 inh: TWEAK-Fn14 signaling inhibition; TWEAK-stimulated Fn14 reporter cells, luciferase luminescence, 8 h; 360,000 compounds, 2% hits; AID 1159606; inhibition, % at 10 µM; in the data active = inhibition above about 50%
MITF TRPM1 inh: MITF TRPM1 promoter inhibition in SK-MEL-5 cells; 330,000 compounds, 0.83% hits; SK-MEL-5 TRPM1 promoter luciferase, 24 h; inhibition, % at 12.5 µM; AID 488899;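 active = mean inhibition across replicates of 60% or more, whatever share of single replicates reaches that level; inconclusive = some that reach 60%, reason not given; inactive = mean inhibition across replicates below 60%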
Peg3 prom inh: inhibitors of Peg3 promoter | HeLa PEG-Prom luciferase reporter, luminescence, overnight | inhibition, % at 20 µM | 360,000 compounds, 1.7% hits;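 active = inhibition of at least 50% at 20 µM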
TROY NFkB inh: blocks TROY-dependent signaling in reporter cells. Q293 LMP1-TROYcd NF-kB luciferase reporter, 4 h. inhibition, % at 10 µM. 360,000 compounds, 0.98% hits. AID 1347056;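 active = compounds whose plate-normalised and pattern-corrected inhibition of the luciferase reporter signal at the single screening dose is 50% or more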
Shn3 3UTR inh: reduces Shn3 3'UTR luciferase signal in osteoblasts; Clone20 osteoblast Shn3 3'UTR firefly luciferase, 24 h; inhibition, % at 12.5 µM; 360,000 compounds, 0.52% hits;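 active = mean inhibition of at least 75% with every replicate also reaching 75%; inconclusive = mean inhibition at least 75% but some replicate below; inactive = mean inhibition below 75%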;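 also: 0% = median of neutral control wells and 100% = pilot-screen positive control compound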
LMP1 NFkB inh: reduces LMP1-driven NF-kappaB luciferase signal | inhibition, % at 12.5 µM | LMP1-induced NF-kappaB luciferase reporter cells, luminescence | AID 504558 | 350,000 compounds, 0.69% hits; in the data active = inhibition above about 41%; inconclusive = no clear call, values can overlap the other calls;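 also: 0% = neutral control wells and 100% = reference inhibitor control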
* marks the source's active call; other numbers are inactive results; ? = inconclusive; . = no result given.

SMILES	TWEAK-Fn14 inh	MITF TRPM1 inh	Peg3 prom inh	TROY NFkB inh	Shn3 3UTR inh	LMP1 NFkB inh
CCOCCn1c(COc2ccc(C)cc2)nc2ccccc21	-45.5	-48.5	-178.9	-90.9	-85.5	-19.7
CCc1nc2c(OCCC3CCCCC3)cccn2c1N(C)C(=O)C(C)C	-3.6	.	18.9	-3.8	21.6	.
Clc1ccc(-c2nc3n(n2)Cc2ccccc2-3)cc1	51.7*	-13.9	-136.0	-34.4	-31.5	-33.4
O=C(c1cccs1)N1CC=C(c2ccccc2)CC1	-6.0	-26.5	-105.7	-32.5	-32.7	73.3*
CCSc1nnc(NC(=O)c2nc(S(=O)(=O)Cc3ccc(F)cc3)ncc2Cl)s1	99.5*	40.3	107.0*	-2.3	95.8*	5.5
COc1ccc(-c2nc3cnccn3c2NCc2ccccc2)cc1SC1CCCCC1	5.5	-3.2	47.1	-5.2	23.7	10.2
O=[N+]([O-])c1ccc2nc(-c3ccc(Cl)cc3)n(OCc3ccccc3)c2c1	35.1	-54.9	-184.3	55.6*	-20.1	-43.4
CC12CCC(C(=O)Nc3ccc4c(c3)OCCO4)(OC1=O)C2(C)C (stereo unspecified)	83.5*	24.8	12.3	70.3*	15.3	27.8
COc1cc2c(OC(C)=O)c3c(c(-c4ccc5c(c4)OCO5)c2cc1OC)C(=O)OC3	-103.4	.	78.4*	-17.8	81.2	-75.0
C[C@H](CO)N1C[C@H](C)[C@H](CN(C)C(=O)c2ccccc2)Oc2cc(Br)ccc2S1(=O)=O	-4.8	.	-5.7	-15.1	8.9	-3.8
Cc1cc(/C=N/n2cnnc2)c(C)n1-c1ccc(OCc2ccc(Cl)cc2)cc1	63.1*	-0.3	-35.5	-22.5	76.7	7.2
CCOc1ccc(-n2c(-c3ccccc3)c[n+]3c2CCCCC3)cc1	28.5	63.0*	13.7	31.2	?	22.2
O=C(COc1cccnc1[N+](=O)[O-])Nc1cccc2ccccc12	-1.4	18.2	6.6	-0.5	-8.5	6.2
CCOc1ccc(S(=O)(=O)Nc2cc(SCC(=O)O)c(O)c3ccccc23)cc1	31.6	18.6	19.6	54.5*	10.5	-7.6
CC1=NCCN1S(=O)(=O)c1cc(Cl)ccc1Cl	4.9	3.8	9.1	20.2	-3.9	4.8
Cc1csc(NC(=O)CS(=O)(=O)c2ccccc2)n1	8.6	-3.0	-63.1	-27.3	-10.3	5.2
CCOC(=O)N1CCC(NC(=O)C2CCCN(Cc3nc(-c4cccc(C)c4)oc3C)C2)CC1 (stereo unspecified)	14.8	72.3*	21.9	29.5	86.0*	19.1
O=C(N/N=C/c1cn(-c2ccccc2)nc1-c1cccnc1)c1cccnc1	-3.7	-14.7	-6.1	7.7	-7.4	-3.8
Cc1nnc(NC(=O)CSc2cn(CCNC(=O)c3ccccc3)c3ccccc23)s1	25.0	.	-32.1	20.4	10.3	-4.0
CC1CCN(Cc2c(C(=O)N/N=C/c3ccccc3O)nnn2-c2nonc2N)CC1	-16.7	29.8	66.3*	-8.6	80.0	31.6
COc1ccc(-c2oc3ncnc(NCCCN4CCOCC4)c3c2-c2ccc(OC)cc2)cc1	14.4	-1.3	63.6*	4.5	14.5	34.9
CCCc1ccc(C2C3=C(CC(C)(C)CC3=O)NC3=C2C(=O)c2ccccc23)cc1 (stereo unspecified)	55.0*	4.9	55.9*	22.0	50.4	6.2
COC(=O)c1sccc1NC(=O)c1cc(-c2cc(C)ccc2C)nc2ccccc12	32.2	8.9	37.9	6.5	20.1	9.5
OCc1ccccc1CN1CCCCCC1	7.4	1.8	10.2	-18.9	13.5	-1.4
O=C(CN(C(=O)CCC(=O)Nc1nccs1)c1ccccc1F)NCc1ccc(F)cc1	-2.2	12.5	4.8	-7.8	-9.4	5.3
O=C(/C=C/c1ccccc1)CCN1CCCCC1	19.2	10.8	105.2*	0.6	80.1	-4.1
CCOC(=O)C1=NNC2C(=O)N(C3CCCCC3)C(=O)C12 (stereo unspecified)	-5.5	-6.9	25.8	-1.2	16.0	7.3
O=C(Nc1ccncc1)c1c(Cl)cccc1Cl	54.8*	16.6	6.5	30.5	-1.3	8.5
CCOC(=O)c1oc2ccccc2c1CSc1nnnn1-c1ccc(C)cc1	-6.4	-7.7	30.4	7.0	-3.0	0.7
CCCCCCc1c(C)nc(-n2[nH]c(C)c(CCO)c2=O)[nH]c1=O	-62.4	5.2	4.5	-8.0	11.6	-5.9
